Reference: PubChem BioAssay AID1520 (The Scripps Research Institute Molecular Screening Center, 2009)
Some of the results follow. A number with no mark means an inactive call. Activity calls are given as the source filed them.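 Rule for the calls: active = cell growth inhibition above the hit limit set in the earlier mutant JAK2 cell screen (cut at about 27% in these data); inactive = the rest.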

Test: parental Ba/F3 cell viability inhibition, counter-screen for JAK2V617F inhibitor project, murine pro-B, CellTiter-Glo luminescence (AID 1520);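 note: plate controls were DMSO-treated cells for no effect and JAK Inhibitor I control wells for full effect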
Settings: at 5.6 µM, stronger effect = higher value, cells kept alive by added IL-3

Row | Compound | inhibition
1 | CCCc1nc2ccccc2c(=O)n1/N=C/c1ccc(O)c(O)c1 | 1.92%
2 | Cc1ccc(NC(=S)N(CCCN2CCC(C)CC2)Cc2ccco2)cc1 | 28.7% (active)
3 | Oc1ccc(/C=N/Nc2ccc(C(F)(F)F)cn2)cc1O | 76.2% (active)
4 | COc1ccc(-c2csc(Nc3ccc(O)cc3)n2)cc1 | 63% (active)
5 | CCn1c(/C=C/c2ccc([N+](=O)[O-])o2)nc2ccccc2c1=O | 106% (active)
6 | COc1ccc(Cc2nnc(N/N=C/c3ccccc3O)[nH]c2=O)cc1OC | 85.6% (active)
